# Screens deposited in PubChem by Sanford-Burnham Center for Chemical Genomics.
# PLAP activator = activates human placental alkaline phosphatase | P05187 | purified PLAP enzyme, luminescent substrate read-out; stronger effect = higher value | activation fold at 20 µM | 96,000 compounds, 1.2% hits | AID 696; in the data active means activation fold above about 2
# CD11b adhes inh = blocks human CD11b/CD18 adhesion to fibrinogen | P05107+P11215 | 93,000 compounds, 0.54% hits | inhibition, % at 10 µM | AID 1497 | K562 CD11b/CD18 adhesion to fibrinogen, ATPlite luminescence; Mn2+ added to activate the integrin;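 active means primary inhibition of 50% or more at 10 µM, then 40% or more on retest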
# Target sequence (P05107 whole entry, looked up, other chains not shown): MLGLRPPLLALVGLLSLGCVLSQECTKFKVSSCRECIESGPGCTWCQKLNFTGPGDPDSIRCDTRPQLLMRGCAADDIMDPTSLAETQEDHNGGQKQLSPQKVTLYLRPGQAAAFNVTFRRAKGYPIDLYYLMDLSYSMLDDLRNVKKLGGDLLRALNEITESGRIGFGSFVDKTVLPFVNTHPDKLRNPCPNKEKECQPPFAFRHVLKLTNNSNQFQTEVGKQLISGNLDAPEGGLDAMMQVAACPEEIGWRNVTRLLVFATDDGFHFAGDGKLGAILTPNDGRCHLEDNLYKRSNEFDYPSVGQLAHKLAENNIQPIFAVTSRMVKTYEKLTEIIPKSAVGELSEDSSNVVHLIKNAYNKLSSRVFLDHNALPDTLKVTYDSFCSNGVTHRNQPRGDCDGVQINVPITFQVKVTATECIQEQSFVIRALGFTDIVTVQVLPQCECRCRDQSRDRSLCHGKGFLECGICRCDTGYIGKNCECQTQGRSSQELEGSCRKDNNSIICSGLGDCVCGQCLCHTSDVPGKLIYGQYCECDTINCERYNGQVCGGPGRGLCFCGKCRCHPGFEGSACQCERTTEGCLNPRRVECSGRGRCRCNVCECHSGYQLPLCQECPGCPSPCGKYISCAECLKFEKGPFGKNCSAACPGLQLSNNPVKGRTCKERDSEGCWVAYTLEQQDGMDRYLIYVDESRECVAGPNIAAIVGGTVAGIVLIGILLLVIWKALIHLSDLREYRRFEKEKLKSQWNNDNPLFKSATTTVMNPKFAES
# HePTP inhibitor = inhibitors of human HePTP phosphatase; P35236; recombinant HePTP phosphatase activity, OD absorbance; inhibition, % at 20 µM; 110,000 compounds, 0.64% hits; AID 521; in the data active means inhibition above about 50%;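 further: plate controls were vehicle for no effect and reference inhibitor for full effect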
# Mac1 fbg enh = enhancers of human CD11b/CD18 binding to fibrinogen; P05107+P11215; K562 CD11b/CD18 adhesion to fibrinogen, ATPlite luminescence; activation, % at 10 µM; 93,000 compounds, 0.07% hits;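 active means 10 µM primary screen giving 50% or more activity, confirmed by 40% or more on retest at that dose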
# * = called active by the depositor; x = no result given. Sampled rows, rich in hits. Any-hit rate of the full collection: about 1.5%.
SMILES,PLAP activator,CD11b adhes inh,HePTP inhibitor,Mac1 fbg enh
O=C1NC(=S)N(c2ccc(F)cc2)C(=O)C1=Cc1ccc([N+](=O)[O-])s1,x,x,42,x
O=C1NC(=O)N(c2cccc(Br)c2)C(=O)/C1=C/c1ccccc1Cl,x,x,6,x
CCOc1ccccc1NC(=O)c1c(NC(=S)Nc2ccccc2)sc2c1CCCCC2,x,x,2,x
O=C(/C=C/c1ccc(Cl)cc1)Nc1ccc2c(c1)OCO2,x,x,5,x
O=C(O)C(Cc1ccccc1)N1C(=O)/C(=C/c2cccc3ccccc23)SC1=S (centres undefined),1.1,91*,-11,-5
O=C(NCC1CCCO1)/C(=C/c1ccc(-c2ccccc2Cl)o1)NC(=O)c1ccccc1 (centres undefined),x,x,6,x
COc1ccc(N=Cc2c(C)[nH]n(-c3ccccc3)c2=O)cc1,x,x,-13,x
O=C(O)c1ccc(CSc2ncn[nH]2)cc1,1,-2,2,0
O=C(Nc1ccc2oc(-c3cccc4ccccc34)nc2c1)c1ncn[nH]1,x,18,x,18
Cc1ccc(C)c(NC(=S)NNC(=O)c2ccco2)c1,2.5*,7,x,0
COc1ccccc1NC(=S)NNC(=O)c1cc(C)n(C)n1,2.8*,-7,x,-3
Cc1sc2ncnc(NCCc3ccc(S(N)(=O)=O)cc3)c2c1C,0.7,51*,x,-5
O=C(Nc1ccncc1)c1ccc2c(c1)C(=O)N(C1CCCCC1)C2=O,0.9,86*,x,-7
O=C(Nc1ccc(Cc2ccncc2)cc1)c1ccc2ccccc2c1,x,x,2,x
Cc1ccc(Nc2c3c(nc4ncnn24)CCC3)cc1,1.2,-15,6,3
Cc1cc(C(=O)COC(=O)c2ccccc2O)c(C)n1Cc1cccs1,1.1,101,x,-9
O=C(CN1CCC(NC(=O)Nc2ccccc2-c2ccccc2)CC1)NCc1ccco1,2.2*,1,7,2
CCN1CCN(c2ncnc3c2cnn3-c2ccccc2)CC1,1.5,5,0,6
Cc1cc(C)n2c(SC/C(O)=C(\C#N)c3nc4ccccc4[nH]3)nnc2n1,2*,-3,20,27
Cc1ccc(-c2csc(C3C(N)=NC(S)=C(C#N)C34CCCCC4)n2)cc1 (centres undefined),2.4*,-1,x,14
Cc1c(/C=N/NC(=O)CNc2ccccc2)c2ccccn2c1C(=O)c1ccccc1,x,-9,x,4
Cc1ccc(C2C3=C(CC(C)(C)CC3=O)N(CCN3CCOCC3)C3=C2C(=O)CC(C)(C)C3)cc1,2.1*,8,-1,-2
CC(C)(C)c1ccc(/C=c2\sc3nnc(-c4ccccc4)n3c2=O)cc1,x,x,-3,x
Cc1ccc(Cl)cc1N1CCN(Cc2nc3ccsc3c(=O)[nH]2)CC1,2.3*,4,x,0
Cc1cc(Br)ccc1NC(=O)CNC(=O)CN(C)Cc1nc2ccccc2c(=O)[nH]1,x,4,5,0
SMILES,PLAP activator,CD11b adhes inh,HePTP inhibitor,Mac1 fbg enh
Cn1c2ccc(CC(N)=O)cc2c2cc(CC(N)=O)ccc21,x,x,4,x
COC(=O)C1=CNC=C(C(=O)OC)C1c1cccc(Oc2ccccc2)c1,x,x,-12,x
Fc1ccccc1NC(=S)NNc1ncc(C(F)(F)F)cc1Cl,1.4,81*,x,-11
O=C(Nc1ccc(-c2cn3ccccc3n2)cc1)c1cccc(Br)c1,x,x,102*,x
C=CCN1C(=O)/C(=C/c2cccc([N+](=O)[O-])c2)C(=O)NC1=S,x,x,10,x
Cc1ccc(C(=O)Nc2ccc(C(=O)/C=C/c3cccnc3)cc2)cc1,x,x,12,x
CCCOC(=O)c1ccc(Oc2cn[nH]c2-c2ccc(OCC)cc2O)cc1,1.4,41,4,-3
COc1cc(-c2nnc(SC(C)C(=O)Nc3c(C)n(C)n(-c4ccccc4)c3=O)o2)cc(OC)c1OC (centres undefined),2*,-3,x,2
O=C(NCc1ccc2c(c1)OCO2)C1CCN(Cc2cnn(-c3ccccc3)c2-n2cccc2)CC1,2.5*,14,-2,-1
COC(=O)CCC(=O)c1ccc(C(C)(C)c2ccc(C(=O)CCC(=O)OC)s2)s1,x,x,3,x
CCCCCCCCNc1ncnc2ccccc12,10,101*,x,-10
O=[N+]([O-])c1ccccc1S(=O)(=O)NCCSc1ccccn1,x,x,5,x
O=S(=O)(Nc1ccc(S(=O)(=O)N2CCCCC2)cc1)c1ccc(Br)s1,1.4,91*,7,-11
Cn1c(N)c(C(=O)c2cc(-c3ccccn3)nc3ccccc23)c(=O)[nH]c1=O,2*,17,7,1
Cc1nn(-c2ccccc2)c2[nH]c(=O)c(CNCCN3CCOCC3)cc12,1.1,-12,-8,-2
CCOC(=O)C1=C(C)N=c2s/c(=C/c3cc(Br)cc(OC)c3O)c(=O)n2C1c1cccs1 (centres undefined),x,x,-1,x
Cc1cc(C(=O)CSc2nnc(-c3ccco3)o2)c(C)n1-c1ccc2c(c1)OCCO2,1.1,87*,-4,4
CCOc1ccc(NC(=O)CN(C)CC(=O)Nc2cc(Cl)ccc2C#N)cc1OCC,2.1*,-5,x,7
Cc1ccc(COc2ccc(C=C3C(=O)NC(=O)NC3=O)cc2Br)cc1,x,x,4,x
CCn1c(=S)[nH]c2ccccc21,2.1*,12,x,-2
CC1CCCN(C(C(=O)Nc2ccc3c(c2)OCO3)c2ccccc2)C1 (centres undefined),2*,-5,8,0
CCOc1ccc(/C=C2\SC(=S)N(CCC(=O)Nc3ccccn3)C2=O)cc1,x,x,3,x
C(=NC1=NN(c2ccccc2)CC1)N1CCCCC1,x,x,-11,x
O=C(O)c1ccc2c(c1)C(=O)N(c1ccc(C(=O)Nc3cccc(O)c3)cc1)C2=O,x,x,-1,x
c1ccc(CN2CCC(N3CCNCC3)CC2)cc1,x,x,7,x
SMILES,PLAP activator,CD11b adhes inh,HePTP inhibitor,Mac1 fbg enh
COc1ccc(C)cc1NC(=O)C(=O)NNC(=O)c1ccco1,2.5*,-6,x,-6
CCOc1ccc(C(=O)Nc2ccc(OC(F)(F)F)cc2)cc1,x,x,103*,x
COc1cc(C(=O)Nc2ccc(-c3nc4cc(C)ccc4o3)c(O)c2)cc(OC)c1OC,2.7*,x,-5,x
CCOc1c(Cl)cc(C(=O)Nc2ccccc2C(=O)O)cc1Cl,1.3,89*,x,-12
O=C(NCCN1CCc2ccccc2C1)Nc1ccc(F)cc1,1,-10,12,1
CC1CCc2c(sc(NC(=O)c3ccccc3)c2C(N)=O)C1 (centres undefined),x,x,5,x
Cc1ccc(OCCN2CCN(c3ncnc4sc(C)c(C)c34)CC2)cc1,2.2*,97*,x,-8
Cc1ccc(N2CCN(/N=C\c3ccccc3C(F)(F)F)CC2)cc1,x,x,-7,x
c1ccc(CN2CCN(c3ncnc4nc[nH]c34)CC2)cc1,2.1*,-6,10,2
COC(=O)CCC(=O)NNc1ccc([N+](=O)[O-])cc1,x,x,60*,x
O=C1NC(=S)NC(=O)C1=Cc1ccc(OCc2ccc3ccccc3c2)c(Br)c1,x,x,52*,x
